For four compounds, AC50 and outcome results are on record in PubChem BioAssay (EPA / NIEHS).

The source made the active and inactive calls. Rule for the calls: active = hit-call score of the fitted dose curve at least 0.9, where 1 is the maximum; inactive = score below 0.9.

Assay [1] in a line: CEETOX_H295R_CORTIC: CeeTox H295R High-throughput Steroidogenesis Assay for Corticosterone (CORTIC) (AID 2283437).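 Note: corticosterone secreted into medium quantified by mass spectrometry.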 Conditions: actives raise or lower the signal. Put shortly:
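Corticosterone secreted into medium is measured by reverse-phase HPLC with tandem MS following liquid-liquid extraction. Cells are forskolin-stimulated (10 uM, 48 h) before 48 h test exposure; activity fitted in both directions against DMSO.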

A short description of assay [2]: CEETOX_H295R_DOC: CeeTox H295R High-throughput Steroidogenesis Assay for DOC (AID 2283439). As to conditions: actives raise or lower the signal. Put shortly: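 Readout: 11-deoxycorticosterone in culture medium by reverse-phase C18 HPLC with ESI+ tandem MS after MTBE extraction. Cells: H295R, forskolin-primed (10 uM, 48 h), chemical-treated 48 h; DMSO 0.1% final. Activity fitted bidirectionally versus DMSO.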

Assay [3] is described as follows: CEETOX_H295R_ESTRADIOL: CeeTox H295R High-throughput Steroidogenesis Assay for Estradiol (AID 2283440).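 Note: estradiol secreted into medium quantified by LC-MS/MS after dansyl derivatisation.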 Conditions: actives raise or lower the signal. Summed up:
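H295R adrenocortical cells were prestimulated with 10 uM forskolin for 48 h, then exposed to test chemical in 0.1% DMSO for 48 h. Medium estradiol was extracted with MTBE, dansyl-derivatized and quantified by HPLC-MS/MS; bidirectional fit versus DMSO.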

Assay [4] in a line: CEETOX_H295R_ESTRONE: CeeTox H295R High-throughput Steroidogenesis Assay for Estrone (AID 2283441).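 Note: estrone secreted into medium measured by LC-MS/MS after dansyl derivatization.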 Conditions: actives raise or lower the signal. Summed up:
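H295R cells prestimulated 48 h with 10 uM forskolin, then exposed 48 h to chemicals in 0.1% DMSO final; estrone in medium extracted with MTBE, dansyl-derivatized, quantified by HPLC-MS/MS; bidirectional fitting versus DMSO, viability by MTT.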

The nature of assay [5]: CEETOX_H295R_PROG: CeeTox H295R High-throughput Steroidogenesis Assay for Progesterone (PROG) (AID 2283442).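 For AC50: human H295R adrenal cells primed with 10 µM forskolin before dosing.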 As to conditions: actives raise or lower the signal. Put shortly:
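H295R human adrenal cells were prestimulated with 10 uM forskolin for 48 h, then exposed to test chemical (0.1% DMSO final) for 48 h. Medium progesterone was MTBE-extracted and quantified by HPLC-MS/MS, with bidirectional fitting against DMSO.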

Read-out in assay [6]: Tumor necrosis factor receptor superfamily member 6 (Homo sapiens) (UniProt P25445)
Briefly: LTEA_HepaRG_FAS: Life Technologies and Expression Analysis (LTEA) Assay for Fas cell surface death receptor (FAS) using HepaRG (AID 2283447). Conditions: mRNA level, 48 h; actives raise or lower the signal. Summed up: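 FAS transcript level was measured by TaqMan qRT-PCR against three housekeeping genes after 48 h chemical exposure. Cells were HepaRG, 0.5% DMSO vehicle, with a top concentration of 100 uM and half-log dilutions over eight points, in duplicate.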

Read-out in assay [7]: Fatty acid synthase (Homo sapiens) (UniProt P49327)
The assay is described as follows: LTEA_HepaRG_FASN: Life Technologies and Expression Analysis (LTEA) Assay for Fatty Acid Synthase (FASN) using HepaRG (AID 2283448). As to conditions: mRNA level, 48 h; actives raise or lower the signal. Put shortly:
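FASN expression changes, up or down relative to 0.5% DMSO, were measured by qRT-PCR in human HepaRG cells after 48 h treatment with chemicals at eight concentrations (half-log steps from 100 uM).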

Read-out in assay [8]: Cyclin D2 (CCND2), CCND2 (gene 894)
The assay is described as follows: LTEA_HepaRG_CCND2: Life Technologies and Expression Analysis (LTEA) Assay for Cyclin D2 (CCND2) using HepaRG (AID 2283449). Conditions: mRNA level, 48 h; actives raise or lower the signal. Put shortly:
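Read-out is CCND2 mRNA level measured by qRT-PCR in human HepaRG liver cells and normalised to three housekeeping genes. Chemicals were applied for 48 h at up to 100 uM, with gain or loss fitted relative to 0.5% DMSO.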

Read-out in assay [9]: Cyclin Dependent Kinase Inhibitor 1A (CDKN1A), CDKN1A (gene 1026)
The assay is described as follows: LTEA_HepaRG_CDKN1A: Life Technologies and Expression Analysis (LTEA) Assay for Cyclin Dependent Kinase Inhibitor 1A (CDKN1A) using HepaRG (AID 2283450). Conditions: mRNA level, 48 h; actives raise or lower the signal. Summed up: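 Differentiated human HepaRG cells, pre-cultured 48 h, were exposed in duplicate for 48 h in serum-free induction medium to eight half-log concentrations up to 100 uM (0.5% DMSO). CDKN1A mRNA was measured by qRT-PCR, normalized to ACTB/GAPDH/POLR2A, bidirectionally fitted versus DMSO.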

Read-out in assay [10]: Cyclin D1 (CCND1), CCND1 (gene 595)
Briefly: LTEA_HepaRG_CCND1: Life Technologies and Expression Analysis (LTEA) Assay for Cyclin D1 (CCND1) using HepaRG (AID 2283451). Conditions: mRNA level, 48 h; actives raise or lower the signal. Summed up: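 Differentiated human HepaRG cells in serum-free induction medium were exposed 48 h to eight half-log concentrations up to 100 uM in 0.5% DMSO; mRNA quantified by TaqMan qRT-PCR, normalized to ACTB, GAPDH, POLR2A, fitted bidirectionally versus DMSO.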

Read-out in assay [11]: flavin-containing dimethylaniline monooxygenases 3 (FMO3), FMO3 (gene 2328)
Briefly: LTEA_HepaRG_FMO3: Life Technologies and Expression Analysis (LTEA) Assay for flavin-containing dimethylaniline monooxygenases 3 (FMO3) using HepaRG (AID 2283453). Conditions: mRNA level, 48 h; actives raise or lower the signal. Summed up: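 Differentiated HepaRG cells in serum-free induction medium, exposed 48 h in duplicate to 8 half-log concentrations up to 100 uM in 0.5% DMSO. FMO3 mRNA by qRT-PCR, normalized to ACTB, GAPDH, POLR2A; bidirectional fit vs DMSO.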

Read-out in assay [12]: Cytochrome P450 (CYP1A1), CYP1A1 (gene 1543)
Briefly: LTEA_HepaRG_CYP1A1: Life Technologies and Expression Analysis (LTEA) Assay for Cytochrome P450 (CYP1A1) using HepaRG (AID 2283454). As to conditions: mRNA level, 48 h; actives raise or lower the signal. Summed up:
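Differentiated HepaRG cells in serum-free induction medium were exposed in duplicate for 48 h to eight half-log concentrations up to 100 uM in 0.5% DMSO. CYP1A1 mRNA was quantified by TaqMan qRT-PCR, normalized to ACTB, GAPDH and POLR2A.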

Read-out in assay [13]: CFLAR gene, CFLAR (gene 8837)
Briefly: LTEA_HepaRG_CFLAR: Life Technologies and Expression Analysis (LTEA) Assay for CFLAR gene using HepaRG (AID 2283455). Conditions: mRNA level, 48 h; actives raise or lower the signal. Summed up: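 HepaRG, 48 h exposure, 8-pt conc-response (100 uM top, half-log), 0.5% DMSO vehicle, duplicates. CFLAR expression by qRT-PCR; ACTB/GAPDH/POLR2A normalization; gain or loss fit vs DMSO baseline.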

Read-out in assay [14]: Forkhead box O1 (FOXO1), FOXO1 (gene 2308)
The assay is described as follows: LTEA_HepaRG_FOXO1: Life Technologies and Expression Analysis (LTEA) Assay for Forkhead box O1 (FOXO1) using HepaRG (AID 2283456). As to conditions: mRNA level, 48 h; actives raise or lower the signal. Put shortly:
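Readout is FOXO1 transcript level by multiplexed qRT-PCR against three housekeeping genes, curve-fitted in both directions relative to 0.5% DMSO vehicle. Human HepaRG cultures received chemicals for 48 h, up to 100 uM in half-log steps.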

Read-out in assay [15]: Forkhead box O3 (FOXO3), FOXO3 (gene 2309)
Briefly: LTEA_HepaRG_FOXO3: Life Technologies and Expression Analysis (LTEA) Assay for Forkhead box O3 (FOXO3) using HepaRG (AID 2283459). Conditions: mRNA level, 48 h; actives raise or lower the signal. Put shortly: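 HepaRG, 48 h post-dose; 8 conc., half-log from 100 uM, 0.5% DMSO, duplicates; serum-free induction medium. Readout: FOXO3 mRNA, TaqMan qRT-PCR, housekeeping-normalized. Bidirectional curve fit vs DMSO baseline.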

Read-out in assay [16]: ABC Transporter (ABCB1), ABCB1 (gene 5243)
Briefly: LTEA_HepaRG_ABCB1: Life Technologies and Expression Analysis (LTEA) Assay for ABC Transporter (ABCB1) using HepaRG (AID 2283460). As to conditions: mRNA level, 48 h; actives raise or lower the signal. Put shortly:
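Expression of ABCB1 was quantified by qRT-PCR against three housekeeping genes after human HepaRG cultures received test chemicals for 48 hours. Concentrations spanned eight half-log steps topping at 100 uM in 0.5% DMSO; gain or loss of signal was fitted relative to vehicle.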

Read-out in assay [17]: growth arrest and DNA damage 45 (GADD45B), GADD45B (gene 4616)
The assay is described as follows: LTEA_HepaRG_GADD45B: Life Technologies and Expression Analysis (LTEA) Assay for growth arrest and DNA damage 45 (GADD45B) using HepaRG (AID 2283461). Conditions: mRNA level, 48 h; actives raise or lower the signal. Summed up:
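Differentiated HepaRG cells, plated 48 h then switched to serum-free induction medium, were exposed 48 h in duplicate to eight half-log concentrations from 100 uM in 0.5% DMSO; mRNA quantified by qRT-PCR, normalized to ACTB/GAPDH/POLR2A, bidirectional fit versus DMSO.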

Read-out in assay [18]: ABC Transporter (ABCC3), ABCC3 (gene 8714)
Briefly: LTEA_HepaRG_ABCC3: Life Technologies and Expression Analysis (LTEA) Assay for ABC Transporter (ABCC3) using HepaRG (AID 2283462). As to conditions: mRNA level, 48 h; actives raise or lower the signal. Summed up:
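HepaRG cells in serum-free induction medium were exposed for 48 h in duplicate to 8-point half-log concentrations topping at 100 uM in 0.5% DMSO. ABCC3 mRNA was measured by qRT-PCR normalized to ACTB, GAPDH and POLR2A, with bidirectional fitting versus DMSO.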

Read-out in assay [19]: ABC Transporter (ABCB11), ABCB11 (gene 8647)
The assay is described as follows: LTEA_HepaRG_ABCB11: Life Technologies and Expression Analysis (LTEA) Assay for ABC Transporter (ABCB11) using HepaRG (AID 2283463). As to conditions: mRNA level, 48 h; actives raise or lower the signal. Summed up: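 ABCB11 transcript levels are read by Fluidigm TaqMan qRT-PCR after 48 h chemical treatment of human HepaRG cells. Concentrations span 100 uM downward in half-log steps with 0.5% DMSO; gain or loss is fitted against DMSO controls.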

Sequence of Fatty acid synthase (Homo sapiens) (P49327 whole entry, looked up): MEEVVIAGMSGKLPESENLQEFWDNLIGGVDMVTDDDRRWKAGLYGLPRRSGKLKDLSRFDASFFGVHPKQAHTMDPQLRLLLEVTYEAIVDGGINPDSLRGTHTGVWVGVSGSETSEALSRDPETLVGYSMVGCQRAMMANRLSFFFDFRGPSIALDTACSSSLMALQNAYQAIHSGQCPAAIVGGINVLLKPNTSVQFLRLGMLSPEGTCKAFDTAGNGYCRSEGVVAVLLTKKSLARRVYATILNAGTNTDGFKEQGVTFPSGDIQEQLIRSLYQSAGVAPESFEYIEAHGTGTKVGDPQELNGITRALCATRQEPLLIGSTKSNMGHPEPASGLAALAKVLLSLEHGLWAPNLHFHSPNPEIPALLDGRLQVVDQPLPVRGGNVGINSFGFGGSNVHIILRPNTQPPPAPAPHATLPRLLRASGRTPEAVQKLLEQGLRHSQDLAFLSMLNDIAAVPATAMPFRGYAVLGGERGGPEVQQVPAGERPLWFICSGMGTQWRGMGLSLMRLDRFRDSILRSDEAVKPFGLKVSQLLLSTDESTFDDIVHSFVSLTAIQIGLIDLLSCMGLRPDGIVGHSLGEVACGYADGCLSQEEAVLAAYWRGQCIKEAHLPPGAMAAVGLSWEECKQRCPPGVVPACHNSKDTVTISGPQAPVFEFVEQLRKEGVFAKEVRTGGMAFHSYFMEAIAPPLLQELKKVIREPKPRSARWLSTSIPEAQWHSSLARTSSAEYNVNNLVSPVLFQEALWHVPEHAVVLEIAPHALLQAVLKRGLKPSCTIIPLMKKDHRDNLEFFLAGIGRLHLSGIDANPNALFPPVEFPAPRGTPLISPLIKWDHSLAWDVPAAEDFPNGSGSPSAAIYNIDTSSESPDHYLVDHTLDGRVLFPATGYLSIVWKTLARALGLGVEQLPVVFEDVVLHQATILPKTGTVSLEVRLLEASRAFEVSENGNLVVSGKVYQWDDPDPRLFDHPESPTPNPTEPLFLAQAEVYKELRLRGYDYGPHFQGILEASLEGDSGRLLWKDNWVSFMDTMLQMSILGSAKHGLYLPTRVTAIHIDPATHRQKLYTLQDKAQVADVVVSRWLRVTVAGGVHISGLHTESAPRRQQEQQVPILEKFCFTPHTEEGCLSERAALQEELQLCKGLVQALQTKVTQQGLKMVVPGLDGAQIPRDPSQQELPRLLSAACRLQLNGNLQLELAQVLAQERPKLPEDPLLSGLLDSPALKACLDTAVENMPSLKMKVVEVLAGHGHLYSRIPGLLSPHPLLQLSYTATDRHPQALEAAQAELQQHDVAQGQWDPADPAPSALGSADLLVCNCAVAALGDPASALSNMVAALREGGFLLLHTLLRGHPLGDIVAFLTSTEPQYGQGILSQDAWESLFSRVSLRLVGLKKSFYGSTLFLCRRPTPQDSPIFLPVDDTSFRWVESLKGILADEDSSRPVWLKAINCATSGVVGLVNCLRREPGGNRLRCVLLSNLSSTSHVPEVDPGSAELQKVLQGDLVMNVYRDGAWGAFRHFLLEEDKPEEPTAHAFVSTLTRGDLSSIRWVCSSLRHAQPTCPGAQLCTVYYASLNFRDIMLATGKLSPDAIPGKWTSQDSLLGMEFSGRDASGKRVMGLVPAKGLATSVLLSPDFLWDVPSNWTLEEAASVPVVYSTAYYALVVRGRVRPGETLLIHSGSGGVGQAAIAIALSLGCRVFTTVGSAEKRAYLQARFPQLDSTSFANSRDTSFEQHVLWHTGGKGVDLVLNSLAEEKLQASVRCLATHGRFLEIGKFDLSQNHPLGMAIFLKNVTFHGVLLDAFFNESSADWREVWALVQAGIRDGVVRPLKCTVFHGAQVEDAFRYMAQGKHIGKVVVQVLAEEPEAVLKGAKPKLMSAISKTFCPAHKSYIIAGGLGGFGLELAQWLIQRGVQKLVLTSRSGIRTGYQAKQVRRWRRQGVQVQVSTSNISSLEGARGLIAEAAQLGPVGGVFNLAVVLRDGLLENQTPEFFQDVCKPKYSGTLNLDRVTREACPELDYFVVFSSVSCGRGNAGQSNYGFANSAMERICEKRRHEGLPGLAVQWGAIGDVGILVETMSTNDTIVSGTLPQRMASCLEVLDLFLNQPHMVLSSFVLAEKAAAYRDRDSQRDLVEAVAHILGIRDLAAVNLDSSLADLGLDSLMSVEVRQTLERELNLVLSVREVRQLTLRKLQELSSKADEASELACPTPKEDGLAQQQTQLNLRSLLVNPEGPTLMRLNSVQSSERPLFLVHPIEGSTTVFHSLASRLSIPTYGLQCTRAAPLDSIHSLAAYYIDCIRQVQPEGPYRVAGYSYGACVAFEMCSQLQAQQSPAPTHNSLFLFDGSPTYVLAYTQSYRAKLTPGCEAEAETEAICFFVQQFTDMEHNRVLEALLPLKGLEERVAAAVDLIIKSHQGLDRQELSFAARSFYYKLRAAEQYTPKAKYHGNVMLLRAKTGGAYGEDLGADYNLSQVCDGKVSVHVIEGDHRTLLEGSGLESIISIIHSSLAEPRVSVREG

On to `OC(Cc1ccccc1Cl)(Cn1cncn1)C1(Cl)CC1` (configuration not stated), for which the AC50 in assay [1] was 6.94 µM (active); in assay [3], 3.86 µM (active); in [4] it was 7.74 µM (active); in [5] it was 6.41 µM (active). In addition, the result in [2] was inactive.

`CC(C)O.CC(C)O.OCCN(CCO)CCO.OCCN(CCO)CCO.[Ti]`: the result in assay [6], in [7], in assay [8], in assay [9], in assay [10] and in [11] was inactive. In addition, the outcome in [12], in assay [13], in assay [14], in assay [15], in assay [16] and in assay [17] was inactive. Further, the call in assay [18] and in assay [19] was inactive.

For `CCC[CH2][Sn]([Cl])([Cl])[CH2]CCC`, the compound was called inactive in assay [1], in assay [2], in assay [3], in [4] and in assay [5].

Turning to `Oc1cc(Cl)c(Cl)cc1Cl`, the outcome in assay [6], in assay [7], in assay [8], in [9], in assay [10] and in [11] was inactive. The outcome in [13], in assay [14], in [16], in assay [17], in assay [18] and in [19] was inactive. Besides, the AC50 in assay [12] was 80.5 µM (active).
